TRPML1 agonist = agonists of human TRPML1 channel; Q9GZU1; TRPML1-expressing cells, Ca2+ dye fluorescence, FDSS; activation, % (concentration not given with the values); hit rate 0.12% among 410,000; in the data active = activation above about 50%; inconclusive = mostly about 30% to 49%; note: 0% is about no effect
Target sequence (Q9GZU1 whole entry, looked up): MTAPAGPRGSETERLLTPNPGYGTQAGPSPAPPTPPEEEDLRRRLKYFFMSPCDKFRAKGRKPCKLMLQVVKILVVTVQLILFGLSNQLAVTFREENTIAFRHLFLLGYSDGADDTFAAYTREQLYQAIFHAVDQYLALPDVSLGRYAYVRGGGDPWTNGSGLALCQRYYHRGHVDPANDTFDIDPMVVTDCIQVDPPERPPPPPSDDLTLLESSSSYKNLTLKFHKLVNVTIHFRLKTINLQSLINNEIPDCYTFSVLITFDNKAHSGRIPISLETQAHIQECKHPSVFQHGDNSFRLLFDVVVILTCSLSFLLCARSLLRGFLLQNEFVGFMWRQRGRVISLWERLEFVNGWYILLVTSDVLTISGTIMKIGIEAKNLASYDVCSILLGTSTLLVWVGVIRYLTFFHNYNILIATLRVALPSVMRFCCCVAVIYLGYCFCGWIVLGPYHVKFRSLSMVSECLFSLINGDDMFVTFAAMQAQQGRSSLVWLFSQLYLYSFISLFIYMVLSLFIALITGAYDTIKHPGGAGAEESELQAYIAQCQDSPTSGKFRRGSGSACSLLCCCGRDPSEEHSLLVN
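Cells: TRPML1-DL, 1X Tet inducer, ~16 h at 37 degrees C/5% CO2. Dye: ABD Ca8 no-wash + quencher, 45-90 min RT. Read: 10 s baseline, compound add, 110 s agonist phase; 54-4 EC80 (4uM final), 110 s antagonist phase.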
D3 antag = blocks the human D3 dopamine receptor | P35462 | hit rate 2.5% among 360,000 | max response, negative = inhibition, % | D3R cells, DiscoveRx beta-arrestin luminescence, antagonist mode; hits give low values | AID 652054; in the data active = max response below about -50%; inconclusive = no clear call, values can overlap the other calls; note: % is set by controls: 0 for no effect and ±100 for the full control effect
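Cells plated overnight at 1500 cells/well, then exposed to library compounds with dopamine controls for 90 minutes at 37 degrees C. DiscoveRx reagent added for 30–60 minutes at room temperature; luminescence read, quantitative HTS format.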
TRPML1 blocker = blocks the human TRPML1 channel | Q9GZU1 | TRPML1-inducible cells, Ca2+ dye fluorescence, FDSS; hits give low values; inhibition of EC80 agonist-evoked calcium signal | activity change, negative = inhibition, % (no concentration beside the values) | hit rate 0.02% among 390,000; in the data active = activity change below about -50%; inconclusive = between about -30% and that limit;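 note: stimulus is agonist 54-4 at its EC80 concentration; % is set by controls: 0 for no effect and ±100 for the full control effect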
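Tet-induced TRPML1-DL cells loaded with Ca8 no-wash calcium dye were read kinetically on FDSS. Compound addition was followed by EC80 agonist 54-4 (4 uM final); inhibition was read over 110 s.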
DRD3 agonist = activates the human D3 dopamine receptor. P35462. D3R DiscoveRx beta-arrestin cells, luminescence, 90 min. max activation, %. hit rate 0.58% among 410,000. AID 652048; in the data active = max activation above about 30%; note: 0% is about no effect
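Agonist mode: compounds and dopamine controls were applied to plated cells for 90 min at 37 degrees C after an overnight attachment at 1500 cells/well. Luminescent read-out followed 30 - 60 minutes at room temperature with DiscoveRx detection reagent.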
Numbers without * were called inactive; ? = inconclusive; . = no result shown. Most compounds without a hit are left out; they make up all but 2.9% or so of the library.

SMILES | TRPML1 agonist | D3 antag | TRPML1 blocker | DRD3 agonist
COc1cccc(C(NC(C)=O)c2nc(-c3cccc4cccnc34)cs2)c1 (configuration not stated) | 0 | -14 | . | 57*
Cc1ccccc1NC1=C/C(=N\S(=O)(=O)c2ccc(C(=O)O)cc2)c2ccccc2C1=O | 0 | -97* | -8 | -20
Fc1ccc(CN2CCCCCCC2)c(F)c1 | -1 | -53* | 13 | -2
O=C(c1cc2ccccc2o1)N1CCN(Cc2ccc3c(c2)OCO3)CC1 | 2 | -104* | 17 | -20
COCCNC(=O)c1onc(CSc2ccc(F)c(F)c2)c1C(=O)O | -1 | 3 | -4 | 19
CCN(CC)CCCn1c(=S)[nH]c2ncccc2c1=O | 1 | -53* | 22 | -11
Nc1ccc(/C=C/c2cc(Cl)nc3ccccc23)cc1 | 11 | . | . | .
CCCc1nc(SCC(=O)c2ccc(OC)cc2)c2ccccc2n1 | 2 | 36 | -12 | 33*
Cc1occc(=O)c1O | 0 | -53* | -5 | 1
Cc1ccc(S(=O)(=O)N2CCCCC2)cc1NC(=O)Cn1cnnn1 | 0 | -1 | -7 | 2
COc1ccc(CCNC(=O)Cc2c(C)c3c(cc(C)c4c(C)coc43)oc2=O)cc1OC | 0 | . | 16 | 3
C=Cc1ccc(C2=CC(=O)C[C@H](c3ccc(OC)cc3)C2)cc1 | 2 | -52* | 8 | -27
CCn1c(C(=O)OC)cc2c1ccn2-c1ccc(F)cc1 | 0 | -77* | 20 | 4
COc1c(Br)cc(Br)cc1/C=N/NC(=O)c1cccnc1 | 1 | -96* | -6 | -29
COc1ccc(NC(=O)CCc2c(C)nc3c(c2C)c(=O)n(C)c(=O)n3C)c(OC)c1 | -1 | . | -8 | 1
COc1ccccc1NS(=O)(=O)c1cccc(-n2c(O)c(C=Nc3ccccc3C(=O)O)c3ccccc3c2=O)c1 | 3 | 98 | 13 | 62*
CC1Cc2ccccc2N1C(=O)CN1CCN(Cc2ccccc2)CC1 (configuration not stated) | 3 | -78* | 2 | -11
CCN(CC)CCn1c(NCc2cc(OC)ccc2OC)nc2ccccc21 | 3 | -88* | 3 | -2
COc1ccccc1N1CCN(CCCCNC(=O)c2ccc3ccccc3c2)CC1 | 0 | . | 11 | .
CN(CCOc1ccccc1)CC(O)COCc1ccccc1F (configuration not stated) | 0 | ? | 9 | -5
CC(O)CNC(=O)C(=O)Nc1c2c(nn1-c1ccc(Cl)cc1)CSC2 (configuration not stated) | 0 | . | -9 | -1
Cc1ccc(-n2c(=O)c3c4c(sc3n(CC(=O)c3ccc(Cl)cc3)c2=O)CCC4)cc1C | -1 | . | -21 | -18
CCC(C)[C@H](NC(=O)NC1CCN(Cc2ccccc2)CC1)C(=O)OC (some centres not stated) | 0 | -50* | 4 | -38
O=C(COc1ccccc1C(=O)Nc1ccccc1)Nc1ccccc1-c1ccccc1 | 0 | . | . | .
O=C(N/N=C/c1ccc[nH]1)c1sc2ccccc2c1Cl | 1 | -65* | 9 | -30
SMILES | TRPML1 agonist | D3 antag | TRPML1 blocker | DRD3 agonist
O=c1cc(CO)oc(CN2CCN(c3ccccc3)CC2)c1O | 0 | 72 | 1 | -1
COc1ccc(F)cc1-c1cc(C(=O)NCc2ccc(C(F)(F)F)cc2)[nH]n1 | 0 | -73* | . | -21
CC(=O)c1cccc(Nc2cc(C)nc3nc(-c4ccccc4C)nn23)c1 | 2 | . | 12 | 7
COC(=O)N/N=C/c1cc(Br)ccc1O | -1 | 8 | 24 | 16
O=C1c2ccccc2NC(c2ccc3c(c2)OCO3)N1O (configuration not stated) | 2 | -57* | 5 | -19
Cc1c(C)n(Cc2ccccc2)c2ccc(C(=O)NCC(C)c3ccccc3)cc12 (configuration not stated) | 2 | . | 28 | -8
Nc1nc2n(n1)C(c1cccs1)CC(c1ccccc1)N2 (configuration not stated) | 3 | -64* | 6 | 2
O=C(c1ccccc1Cl)N1CCNCC1 | -1 | -5 | -5 | 7

Bioassay records deposited in PubChem by National Center for Advancing Translational Sciences (NCATS).
